# Source: PubChem
# Shown are actives, neighbours in structure and some others; about 10% of the full set was active somewhere.
# HP1b binding inh – HP1-beta chromodomain-methylated histone interaction inhibition | P83916 | AlphaScreen HP1-beta / biotin-H3K9me3 peptide binding | Potency, µM (titrated, usually from 114 µM), for inactives: top-dose activity change, negative = inhibition, hits mostly inhibitors | hit rate 0.56% among 390,000 | AID 540317; also: potency is read from the fitted curve at half-maximal effect; nearly all actives have a fitted effect of over 70% in size
# Target sequence (P83916 whole entry, looked up): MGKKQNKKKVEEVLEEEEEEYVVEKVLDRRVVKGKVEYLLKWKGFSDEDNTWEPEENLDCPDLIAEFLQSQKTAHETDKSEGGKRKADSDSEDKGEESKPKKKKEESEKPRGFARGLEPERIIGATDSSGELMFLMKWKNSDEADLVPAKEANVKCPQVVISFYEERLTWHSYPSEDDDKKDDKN
#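 Compound inhibition of the preformed complex between 50 nM HP1-beta and 50 nM biotinylated H3K9me3 peptide was read by AlphaScreen. Buffer was PBS pH 7.4 with 0.01% Tween-20. Incubations ran 30 min at room temperature, with 10 ug/mL donor/acceptor beads.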
# JMJD2A Tudor – blocks the human JMJD2A Tudor domain | AlphaScreen JMJD2A-Tudor / H3K4me3 peptide binding | Potency, µM (titrated, usually from 114 µM), for the others: at the highest dose activity change, negative = inhibition, most hits filed as inhibitors | hit rate 4.4% among 390,000 | AID 504339; also: potency is read from the fitted curve at half-maximal effect; % is scaled to controls: 0 for no effect and ±100 for the full control effect; nearly all actives have a fitted effect of over 50% in size
# CtBP-E1A blk – blocks the CtBP interaction with E1A; AlphaScreen GST-E1A/His-CtBP binding, 1536-well; active compounds read low; activity change, % (test concentration not listed); hit rate 0.49% among 340,000; AID 651724; in the data active = activity change below about -65%; inconclusive = mostly about -30% to -63%; also: % is scaled to controls: 0 for no effect and ±100 for the full control effect
#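 AlphaScreen with 125 nM GST-E1A and 125 nM His-CtBP (5X stocks) in Tris pH 8.0, 300 mM NaCl, BSA, Tween 20, TCEP. Compounds preincubated 2 h at 37 deg C, then glutathione donor/nickel acceptor beads added for 1 h at 37 deg C in dark.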
# Six1-Eya2 inh – blocks human Six1 binding to Eya2; Q15475+O00167; AlphaScreen GST-Six1/His-Eya2 binding, biochemical; active compounds read low; activity change, % (no concentration beside the values); hit rate 0.56% among 360,000; AID 651725; in the data active = activity change below about -65%; inconclusive = mostly about -30% to -63%; also: % is scaled to controls: 0 for no effect and ±100 for the full control effect
#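 Homogeneous AlphaScreen proximity assay pairing GST-Six1 with His-tagged Eya2 (added as 5X mix: 250 nM and 500 nM) in 50 mM Tris pH 8.0, 300 mM NaCl, 1 mM TCEP. Glutathione donor and nickel acceptor beads; 1 h, 37 °C, dark.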
# G9a inh – G9a (human) methyltransferase inhibition. G9a H3K9 monomethylation, AlphaScreen, 2 h. hit rate 8.8% among 350,000. Q96KQ7. Potency, µM (titrated, usually from 102 µM), inactives show at the top dose activity, negative = inhibition, usual class: inhibitors; also: potency is read from the fitted curve at half-maximal effect; % is scaled to controls: 0 for no effect and ±100 for the full control effect; nearly all actives have a fitted effect of over 75% in size
# Target sequence (Q96KQ7 913-1193 limits assumed): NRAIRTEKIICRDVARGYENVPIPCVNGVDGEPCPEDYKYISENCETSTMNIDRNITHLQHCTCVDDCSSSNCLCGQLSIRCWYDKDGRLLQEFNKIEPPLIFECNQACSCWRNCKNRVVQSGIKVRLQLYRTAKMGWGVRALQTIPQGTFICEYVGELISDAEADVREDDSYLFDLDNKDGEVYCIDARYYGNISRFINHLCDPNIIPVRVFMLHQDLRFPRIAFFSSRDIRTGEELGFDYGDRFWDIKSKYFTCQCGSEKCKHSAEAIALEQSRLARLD
#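 Enzyme 20 nM + cpd, 15 min RT; add b-H3K9 pep 500 nM / SAM 20 uM; 2 h RT; anti-H3K9me1 Ab 0.5 ug/mL + SA donor / anti-rabbit acceptor beads 20 ug/mL each, 10 min; AlphaScreen read.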
# BAZ2B block – BAZ2B (human) inhibition | Potency, µM (series often up to 114 µM), for the others: at the highest dose activity change, negative = inhibition, most hits filed as inhibitors | Q9UIF8 | hit rate 4.4% among 360,000 | AlphaScreen BAZ2B-H3K14Ac peptide displacement; also: potency is read from the fitted curve at half-maximal effect; % is scaled to controls: 0 for no effect and ±100 for the full control effect; nearly all actives have a fitted effect of over 60% in size
#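 AlphaScreen displacement of biotin-H3(5-23)K14Ac peptide (50 nM final) from BAZ2B (50 nM final) in PBS pH 7.4, 0.01% Tween-20; complex preformed 30 min RT, then compounds (top 110 uM) 30 min RT, beads 20 min dark.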
# Active calls of the source: *; ? = inconclusive; . = no result shown; [ ] = another dose, or the depositor's remark. Unless noted, calls follow the shape of the dose curve; as a rule, active = well fitted inhibition curve with a large enough effect; inconclusive = small, poorly fitted or top-dose-only effect; inactive = no such curve, though single readings can be large or run the other way.
SMILES,HP1b binding inh,JMJD2A Tudor,CtBP-E1A blk,Six1-Eya2 inh,G9a inh,BAZ2B block
Cc1ccc(-n2ccc(=O)c(C(=O)Nc3ccc(S(=O)(=O)Nc4nccs4)cc3)n2)cc1,19.2%,-26.2%,-8.3,-9.5,-20.0%,?
O=C(O)/C=C/C(=O)Nc1ccc2c(c1)C(=O)c1ccccc1C2=O,13.3%,-21.1%,-22.6,-67.0*,44.7µM*,?
CCOC(=O)N1CCN(C(=O)CNC(=O)c2nn(-c3ccc(OC)cc3OC)c(=O)c3ccccc23)CC1,51.1%,-3.5%,2.7,0.5,44.7µM*,4.7%
Cc1ccc(N(O)C(C)(C)C)cc1,3.4%,-23.6%,7.6,-5.9,.,.
COc1ccc2c(c1OC)C(=O)O[C@H]2C1c2c(cc3c(c2OC)OCO3)CCN1C (some centres undefined),.,.,.,.,-2.4%[2.33 µM],.
COC(=O)/C=C/C(=O)Nc1ccc(O)c(Cl)c1,13.2%,-17.8%,0.6,-3.2,39.8µM*,?
CC(C)OC(=O)c1cccc(C(=O)Oc2ccc(Br)cc2)n1,40.7%,0.6%,2.6,-1.0,19.9%,8.6%
O=C(Nc1cccnc1)C12CC3CC(CC(C3)C1)C2,27.3%,-14.3%,-11.0,3.5,-2.6%,-11.2%
Cc1ccc2oc(-c3ccc(C)c(NC(=O)c4ccc(N5CCC(C)CC5)c([N+](=O)[O-])c4)c3)nc2c1,14.8%,7.5%,.,.,-27.6%[59 µM],-11.3%
CN(C)CCN(C(=O)c1ccc2ccccc2c1)c1nc2c(F)cccc2s1,1.1%,?,4.8,4.5,39.8µM*,-37.3%[57.1 µM]
Cn1c(-c2ccc(F)cc2)cnc1SCC(=O)Nc1ccccc1N1CCOCC1,18.0%,-27.8%,-14.4,0.0,44.7µM*,?
Cc1nc(SC2C=CS(=O)(=O)C2)n[nH]1 (centres undefined),7.9%,56.2µM*,12.3,3.8,50.1µM*,?
CCc1nnc(SCc2nc(-c3cccc(Cl)c3)oc2C)c2cc3sc(C)cc3n12,53.8%,-6.6%,.,.,-26.8%[59 µM],-7.2%
COc1cc(/C=N/NC(=O)C23CC4CC(CC(C4)C2)C3)cc(Br)c1O,-14.9%,-19.9%,-10.1,1.6,?,-37.6%
Cc1cccc(C)c1OCC(=O)Nc1cccc(S(=O)(=O)N2CCCC2)c1,28.4%,-10.3%,-8.1,-10.4,2.4%,-29.2%
Cc1ccccc1N1C(=O)c2sc3nc4c(c(=O)n3c2C1=O)CCC4,-49.1%,?,-14.8,-2.7,8.91µM*,4.9%
Cc1ccc(C(C)C)cc2c(C)ccc1-2,22.4µM*,28.2µM*,-22.1,?,12.6µM*,.
CC(=O)O[C@]1(C(C)=O)CC[C@H]2C3C=C(Cl)C4=CC(=O)[C@@H]5C[C@H]5[C@]4(C)C3CC[C@@]21C (some centres undefined),.,.,.,.,37.2%[12.7 µM],.
COC(=O)c1c(NC(=O)COc2cccc(C(F)(F)F)c2)sc2c1CCCC2,0.3%,-4.6%,.,.,8.91µM*,1.1%
COc1ccc2oc(=O)cc(CN3CCN(Cc4ccc(OC)c(OC)c4OC)CC3)c2c1,9.9%,-31.4%,2.8,-2.8,-8.5%,-12.1%
CNc1nnc(SCC(=O)c2c(N)n(C3CC3)c(=O)[nH]c2=O)s1,9.1%,-9.9%,2.0,-3.3,44.7µM*,10.6%
O=C(CCN1CCN(C(=O)c2ccccc2)CC1)c1ccc(Br)cc1,32.0%,-14.7%,2.6,7.4,31.6µM*,-5.0%
CCOC(=O)CCCCC(=O)c1[nH]c(=O)[nH]c1CN1CCOCC1,-36.7%,35.5µM*,6.4,2.0,?,15.8µM*
CCCCn1nnnc1C(c1ccccc1)N1CCN(c2ccc(F)cc2)CC1 (centres undefined),.,.,3.5,-15.4,.,.
CC1CCN(CC2CCN(C(=O)NCc3ccc(F)cc3)CC2)CC1,17.0%,-9.3%,.,.,4.5%[59 µM],2.7%
SMILES,HP1b binding inh,JMJD2A Tudor,CtBP-E1A blk,Six1-Eya2 inh,G9a inh,BAZ2B block
Cc1cccc(CC(=O)Nc2ccc3nc(N4CCC(C)CC4)cc(C)c3c2)c1,85.4%,16.0%,.,.,17.8%[59 µM],22.0%
OCC[C@@H]1C[C@H](O)[C@@H](O)[C@]2(OCCc3ccccc32)O1,48.4%,-7.8%,10.2,-83.2*,-8.8%,-20.7%
CCOC(=O)c1ccc(S(=O)(=O)N2CCN(CC(O)COc3cccc(C(C)=O)c3)CC2)cc1 (centres undefined),-12.9%,17.8µM*,-15.6,-5.4,-8.5%,79.4µM*
COc1ccc(C(CC(=O)N2CCCC2)c2c(OC)cc(OC)c3ccc(=O)oc23)cc1 (centres undefined),23.6%,-11.0%,4.2,1.9,3.9%[59 µM],-14.1%
COc1ccc(OC)c(S(=O)(=O)Nc2cccc(-c3ccc(N4CCCCC4)nn3)c2)c1,?,?,.,.,3.55µM*,-1.9%
COc1ccc(-c2nc(S(=O)(=O)c3ccc(C)cc3)c(N3CCCCC3)o2)cc1,?,50.1µM*,.,.,3.55µM*,?
O=C(CSc1nc2ccccc2o1)Nc1nc2ccc(Br)cc2s1,54.8%,-21.2%[11.4 µM],-0.8,1.6,44.7µM*,-17.3%
CC(=O)Oc1ccc(N(C(C)=O)S(=O)(=O)c2cccs2)c2ccccc12,2.1%,-13.9%,-12.6,-22.6,12.6µM*,-24.4%
O=C(O)c1ccccc1NC(c1ccccc1)c1ccc2cccnc2c1O (centres undefined),25.1µM*,28.2µM*,-20.3,-84.4*,.,.
O=c1ccc2cc(S(=O)(=O)N3CCN(c4ccccc4F)CC3)ccc2o1,13.7%,-7.4%,8.2,-2.3,-12.2%,5.3%
COc1ccc(CCNC(=O)CCc2cn(C)c3ccccc23)c(OC)c1OC,-4.7%,-25.2%,-11.2,-11.2,-4.3%,-12.0%
Cc1nn(-c2ccccc2)c(C)c1NC(=O)COC(=O)c1ccccc1,34.6%,7.0%,6.7,-1.2,?,6.4%
CC1=C(C(=O)Nc2ccccc2)C(c2ccccc2Cl)n2ncc(C(=O)Nc3cccc(C)c3)c2N1 (centres undefined),0.6%,-23.0%,.,.,0.2%[59 µM],11.2%[57.1 µM]
CCNc1nnc(SCC(=O)c2cc(C)n(C3CC3)c2C)s1,7.3%,-33.1%,1.7,-1.5,50.1µM*,-9.9%
O=C(/N=C1\NC(=O)C(F)(C(F)(F)F)S1)NC1CCCCC1 (centres undefined),?,50.1µM*,-20.1,?,3.16µM*,-27.8%
COC(=O)c1cc(C)nc2c1C(=O)C(=O)C=C2N1CCOCC1,-22.8%,-10.3%,-68.2*,-67.2*,44.7µM*,50.1µM*
N#Cc1c(NC(=O)c2nc3ncccn3n2)sc2c1CCCCC2,22.2%,-12.2%,12.0,-5.4,-15.1%[59 µM],30.1%
